# Several values for one entry are separate records, joined by “and”; a condition that tells them apart may be missing. Equal entries are not always repeated. Results filed as inconclusive are left out. A call without a number means that no potency is given here. More than one record can exist for a structure, and the calls need not agree. Activity calls are given as the source filed them. Calls follow the shape of the dose curve; as a rule, active = well fitted curve in the direction sought with a large enough effect in the repeat runs; inconclusive = weak or mixed curves; inactive = no such curve, though single readings can be large; an effect the other way counts as inactive or inconclusive.
# Tests used:
# [1] = A CellTox Green Cytotoxicity Assay to monitor cytotoxicity in HEK293 cells - 32 hour (AID 1224881); also: nearly all actives have a fitted effect of over 40% in size; also: potency is read from the fitted curve at half-maximal effect
# In short: (§1)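 Cells (HEK293, 600/well) and dye reagent are dispensed together. After 5 h at 37 C, 23 nL compound is pinned in. Plates stay at 37 C for 40 h with fluorescence read at 0h, 8h, 16h, 24h, 32h and 40h.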
# [2] = A CellTox Green Cytotoxicity Assay to monitor cytotoxicity in HepG2 cells - 0 hour (AID 1224882); also: nearly all actives have a fitted effect of over 35% in size
# In short: (§2)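 Cells and non-lytic dye reagent are dispensed together (600 HepG2 cells/well) and incubated 5 h before DMSO compound transfer. Kinetic fluorescence is then recorded in the same wells during 40 h at 37 C.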
# [3] = A CellTox Green Cytotoxicity Assay to monitor cytotoxicity in HepG2 cells - 32 hour (AID 1224883); also: nearly all actives have a fitted effect of over 50% in size; also: potency is read from the fitted curve at half-maximal effect
# In short: as §2
# [4] = A CellTox Green Cytotoxicity Assay to monitor cytotoxicity in HEK293 cells - 8 hour (AID 1224884); also: nearly all actives have a fitted effect of over 35% in size; also: potency is read from the fitted curve at half-maximal effect
# In short: as §1
# [5] = qHTS RealTime-Glo MT Cell Viability Assay in HEK293 cells - 24 hour (AID 1224886); also: nearly all actives have a fitted effect of over 50% in size; also: potency is read from the fitted curve at half-maximal effect
# In short: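 HEK293 cells seeded with NanoLuc/prosubstrate reagent, rested 5 h at 37 C, then dosed and kept at 37 C up to 40 h. Nonlytic real-time luminescence from viable cells read at 0, 8, 16, 24, 32 and 40 h.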
# [6] = A CellTox Green Cytotoxicity Assay to monitor cytotoxicity in HEK293 cells - 16 hour (AID 1224888); also: nearly all actives have a fitted effect of over 35% in size; also: potency is read from the fitted curve at half-maximal effect
# In short: as §1
# [7] = qHTS RealTime-Glo MT Cell Viability Assay in HepG2 cells - 0 hour (AID 1224889); also: nearly all actives have a fitted effect of over 50% in size; also: potency is read from the fitted curve at half-maximal effect
# In short: (§3)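 HepG2 cells (600/well) were dispensed with RealTime-Glo reagents, incubated 5 h at 37 °C, then treated with compounds in DMSO for up to 40 h. Nonlytic NanoLuc luminescence reflecting viable cells was read at each stated time point.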
# [8] = A CellTox Green Cytotoxicity Assay to monitor cytotoxicity in HepG2 cells - 8 hour (AID 1224890); also: nearly all actives have a fitted effect of over 45% in size; also: potency is read from the fitted curve at half-maximal effect
# In short: as §2
# [9] = qHTS RealTime-Glo MT Cell Viability Assay in HepG2 cells - 16 hour (AID 1224885); also: nearly all actives have a fitted effect of over 50% in size; also: potency is read from the fitted curve at half-maximal effect
# In short: as §3
# [10] = qHTS RealTime-Glo MT Cell Viability Assay in HEK293 cells - 8 hour (AID 1224887); also: nearly all actives have a fitted effect of over 50% in size; also: potency is read from the fitted curve at half-maximal effect
# In short: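 Real-time viability in HEK293: signal arises when living cells convert a prosubstrate for NanoLuc in the medium, so luminescence tracks viable cell number. Compound (23 nL, DMSO) added 5 h post-seeding; kinetic reads at 0–40 h, 37 C.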
Compound,Potency [1],Potency [2],Potency [3],Potency [4],Potency [5],Potency [6],Potency [7],Potency [8],Potency [9],Potency [10]
Cc1cccc([N+](=O)[O-])c1C(=O)O,inactive,inactive,inactive,inactive,inactive,inactive,inactive,inactive,–,–
CCCCC(CC)COC(=O)CC(C(=O)OCC(CC)CCCC)S(=O)(=O)O (stereo unspecified),21.9 µM (active),inactive,42 µM (active) and 43.6 µM (active),13.8 µM (active),–,19.5 µM (active),inactive,inactive,–,–
CCCOC(=O)c1cc(O)c(O)c(O)c1,inactive,inactive,inactive,inactive,–,inactive,inactive,inactive,inactive,–
CC(C)CCCCCCc1ccc(O)cc1,22.3 µM (active) and 38.9 µM (active),inactive,19.8 µM (active) and 43.6 µM (active),39.6 µM (active),4.44 µM (active),39.6 µM (active) and 38.9 µM (active),inactive,25 µM (active) and 43.6 µM (active),–,19.8 µM (active)
CC1=C(C=O)C(C)(C)CC=C1,inactive,inactive,inactive,inactive,inactive,inactive,inactive,inactive,–,inactive
Cc1cc(C2(c3cc(C)c(O)cc3C)OS(=O)(=O)c3ccccc32)c(C)cc1O,inactive,inactive,inactive,inactive,inactive,inactive,19.5 µM (active) and 15.5 µM (active),inactive,–,inactive
CC1COc2c(N3CCN(C)CC3)c(F)cc3c(=O)c(C(=O)O)cn1c23 (stereo unspecified),inactive,inactive,inactive,inactive,–,inactive,–,inactive,–,–
c1ccc2c(c1)-c1cccc3c1c-2cc1ccccc13,inactive,inactive,inactive,inactive,inactive,inactive,inactive,inactive,–,inactive
C=C(C)C(=O)O,inactive,inactive,inactive,inactive,inactive,inactive,inactive,inactive,inactive,–
COc1ccc(CCN(C)CCCC(C#N)(c2ccc(OC)c(OC)c2)C(C)C)cc1OC (stereo unspecified),inactive,inactive,54.8 µM (active),inactive,–,inactive,–,inactive,–,–
CCC(CO)(CO)COCC(CC)(CO)CO,inactive,inactive,inactive,inactive,inactive,inactive,inactive,inactive,–,–
CC(C)(C)NCC(O)c1cc(O)cc(O)c1 (stereo unspecified),inactive,inactive,inactive,inactive,inactive,inactive,inactive,inactive,–,inactive
CCCCCC(=O)O[C@]1(C(C)=O)CC[C@H]2[C@@H]3CCC4=CC(=O)CC[C@]4(C)[C@H]3CC[C@@]21C,inactive,inactive,inactive,inactive,24.4 µM (active),inactive,4.34 µM (active),inactive,–,inactive
Oc1c(Cl)cc(Cl)c(Cl)c1Cc1c(O)c(Cl)cc(Cl)c1Cl,54.8 µM (active) and 49 µM (active) and inactive,inactive,inactive and 38.9 µM (active),inactive,3.88 µM (active),inactive,inactive,inactive,–,–
Nc1cc(Cl)c(-c2cc(Cl)c(N)cc2Cl)cc1Cl,inactive,inactive,17.4 µM (active) and 54.9 µM (active),inactive,11 µM (active),inactive,inactive,inactive,–,inactive
O=C(OCc1ccccc1)c1ccc(O)cc1,inactive,inactive,49 µM (active) and inactive,inactive,inactive,inactive,inactive,inactive,–,inactive
NC12CC3CC(CC(C3)C1)C2,inactive,inactive,inactive,inactive,inactive,inactive,inactive,inactive,–,inactive
NC(=Nc1ccccc1)Nc1ccccc1,inactive,inactive,inactive,inactive,–,inactive,inactive,inactive,inactive,inactive
COc1cc(C(=S)N2CCOCC2)ccc1O,inactive,inactive,inactive,inactive,inactive,inactive,inactive,inactive,–,inactive
Cc1cccc2n[nH]nc12,inactive,inactive,inactive,inactive,inactive,inactive,inactive,inactive and 43.6 µM (active),inactive,–
CN1C(=O)c2ccc([N+](=O)[O-])cc2C1=O,inactive,inactive,inactive,inactive,inactive,inactive,inactive,inactive,–,inactive
Nc1ccc2cc3ccccc3cc2c1,inactive,inactive,inactive,inactive,inactive,inactive,inactive,inactive,inactive,–

Compound,Potency [1],Potency [2],Potency [3],Potency [4],Potency [5],Potency [6],Potency [7],Potency [8],Potency [9],Potency [10]
O=C(O[C@@H]1Cc2c(O)cc(O)cc2O[C@@H]1c1cc(O)c(O)c(O)c1)c1cc(O)c(O)c(O)c1,inactive,inactive,inactive,inactive,10.6 µM (active),inactive,inactive,inactive,–,–
Cc1c(O)cccc1C(=O)N[C@@H](CSc1ccccc1)[C@H](O)CN1C[C@H]2CCCC[C@H]2C[C@H]1C(=O)NC(C)(C)C,inactive,inactive,12 µM (active),inactive,21.3 µM (active),inactive,inactive,inactive,–,inactive
Cc1cccc(O)c1C,inactive,inactive,inactive,inactive and 22.5 µM (active),inactive,inactive,inactive,inactive,–,inactive
NC(N)=NC(=O)Cc1c(Cl)cccc1Cl,inactive,inactive,inactive,inactive,inactive,inactive,inactive,inactive,inactive,–
C1COC(NC(C2CC2)C2CC2)=N1,inactive,inactive,inactive,inactive,inactive,inactive,inactive,inactive,–,–
O=C(O)CP(=O)(O)O,inactive,inactive,inactive,inactive,inactive,inactive,inactive,inactive,–,inactive
CC(=O)Nc1ccc(C(=O)CCl)cc1,inactive and 15.5 µM (active),inactive,inactive and 19.5 µM (active),inactive,inactive and 19.5 µM (active),inactive,inactive,inactive,–,–
BrC1CCC(Br)C(Br)CCC(Br)C(Br)CCC1Br (stereo unspecified),inactive,inactive,inactive,inactive,inactive,inactive,inactive,inactive,–,inactive
OCC(CO)N[C@H]1C[C@](O)(CO)[C@@H](O)[C@H](O)[C@H]1O,inactive,inactive,inactive,inactive,inactive,inactive,inactive,inactive,inactive,–
CC(=O)OCC1=C(C(=O)O)N2C(=O)[C@@H](NC(=O)Cc3cccs3)[C@H]2SC1,inactive,inactive,inactive,inactive,inactive,inactive,inactive,inactive,inactive,–
O=Nc1ccc(Nc2ccccc2)cc1,6.2 µM (active) and 7.76 µM (active),inactive,49.2 µM (active) and 43.6 µM (active),inactive,6.96 µM (active) and 9.77 µM (active),inactive,19.6 µM (active),inactive,–,15.6 µM (active) and 21.9 µM (active)
CC(=O)OCCOCCOCCOC(C)=O,inactive,inactive,inactive,inactive,inactive,inactive,inactive,inactive,–,–
CC(=O)N[C@@H](CS)C(=O)O,inactive,inactive,inactive,inactive,inactive,inactive,inactive,inactive,–,–
O=C(O)c1cc(Cl)cc(Cl)c1,inactive,inactive,inactive,inactive,inactive,inactive,inactive,inactive,–,inactive
[Cl][In]([Cl])[Cl],inactive,inactive,inactive,–,–,inactive,inactive,inactive,–,inactive
CCCNC(C)C(=O)Nc1ccccc1C (stereo unspecified),inactive,inactive,inactive,–,inactive,inactive,inactive,inactive,inactive,inactive
c1ccc2c(c1)CCCC2C1=NCCN1 (stereo unspecified),–,inactive,inactive,inactive,inactive,inactive,inactive,inactive,inactive,inactive
O=C(Oc1ccccc1)c1ccccc1O,inactive,inactive,inactive,–,inactive,inactive,inactive,inactive,inactive,inactive
CCCCOCCOC(=O)c1ccccc1C(=O)OCCOCCCC,inactive,inactive,inactive,–,inactive,inactive,inactive,inactive,inactive,inactive
O=C(O)CCc1ccccc1,inactive,inactive,inactive,–,inactive,inactive,inactive,inactive,–,inactive
CCN(CC)C(=O)Nc1ccc(OCC(O)CNC(C)(C)C)c(C(C)=O)c1 (stereo unspecified),–,inactive,inactive,inactive,inactive,inactive,inactive,inactive,inactive,inactive
CN(C)c1ccc2nc3ccc(=[N+](C)C)cc-3sc2c1,inactive,inactive,inactive,–,2.36 µM (active) and 2.19 µM (active) and 2.68 µM (active),inactive,inactive,inactive,14.9 µM (active) and 17.4 µM (active) and 19 µM (active),2.97 µM (active) and 2.75 µM (active) and 3.01 µM (active)
